In all, about 360,000 compounds went through this assay and about 9,100 (2.5%) were called active. Another 4% or so got no clear call; they are omitted. The sample holds actives, similar compounds and a random draw of the others, so the mix is not that of the screen. Cut-off read from the data, not from the text of the source: active = max response below about -50%; inconclusive = no clear call, values can overlap the other calls; inactive = above that.
target: D(3) dopamine receptor (Homo sapiens) (UniProt P35462); assay: qHTS of D3 Dopamine Receptor Antagonist: qHTS; details: D3R cells, DiscoveRx beta-arrestin luminescence, antagonist mode; active compounds read low
Description: D3 DARs represent a very important target for the treatment of several neuropsychiatric disorders. Indeed, one of the most promising therapeutic applications for the D3 DAR is in the area of addiction and related disorders. […] These findings have been observed with a number of addictive substances including cocaine, amphetamine, nicotine, and alcohol. […] Antagonism of the D3 DAR may also be therapeutic in the treatment of schizophrenia or psychosis. […] Since the D3 DAR is expressed in areas of the CNS associated with the control of mood and emotion, it has been hypothesized that selective antagonism of the D3 DAR may be effective in treating psychosis without inducing the motor side effects typically seen with D2 DAR antagonists.
This part of the project aims to discover novel antagonist.
NIH Chemical Genomics Center [NCGC]
NIH Molecular Libraries Probe Centers Network [MLPCN]
Assay Submitter (PI): David Sibley, NINDS
Freshly passaged cells are plated in 1536 well white, solid bottom plates at a density of 1500 cells/well in 3microl of complete media. After an overnight incubation at 37 degrees C in 5% CO2, cells are loaded with 23nl of test compound from the compound library (as well as dopamine controls) using a 1536 pintool and incubated at 37 degrees C for 90 minutes. Two microliters of DiscoveRx reagent is then added to all cells, and they are incubated for an additional 30 - 60 minutes at room temperature. Following incubation, luminescence is measured on a ViewLux CCD-based luminometer reader using a 20 sec exposure time.
% is set by controls: 0 for no effect and ±100 for the full control effect.

D(3) dopamine receptor (Homo sapiens), sequence (P35462 whole entry, looked up): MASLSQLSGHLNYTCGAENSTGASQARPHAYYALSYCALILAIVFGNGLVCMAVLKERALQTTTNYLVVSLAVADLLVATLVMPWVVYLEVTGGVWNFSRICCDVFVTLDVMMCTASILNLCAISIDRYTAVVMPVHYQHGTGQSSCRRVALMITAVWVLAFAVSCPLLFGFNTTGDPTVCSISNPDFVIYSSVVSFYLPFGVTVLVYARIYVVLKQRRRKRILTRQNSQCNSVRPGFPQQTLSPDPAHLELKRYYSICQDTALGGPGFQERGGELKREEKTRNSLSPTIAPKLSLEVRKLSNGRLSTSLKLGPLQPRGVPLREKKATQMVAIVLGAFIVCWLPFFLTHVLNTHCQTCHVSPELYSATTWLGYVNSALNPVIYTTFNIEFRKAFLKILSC

Question: `CCc1ccc2c(c1)C1(NN=C(c3ccccc3)S1)C(=O)N2` (stereo unspecified) was tested. Which max response, negative = inhibition did it give?
Answer: The max response, negative = inhibition was -60.6% (active).

Question: `CCOC(=O)[C@]12CCCC=C1N(Cc1ccc3c(c1)OCO3)C(=O)[C@H](CC(=O)N1CCN(C(=O)c3ccco3)CC1)C2` was tested. Which max response, negative = inhibition did it give?
Answer: The max response, negative = inhibition was -0.946% (inactive).

Question: `C[C@@H]1CN([C@H](C)CO)S(=O)(=O)c2ccc(C#C[C@@H](C)O)cc2O[C@@H]1CN(C)Cc1ccc(-c2ccccc2)cc1` was tested. Which max response, negative = inhibition did it give?
Answer: Its max response, negative = inhibition is 4.33% (inactive).

Question: How did the max response, negative = inhibition turn out when `Cc1cccc(C)c1NC(=O)N1CC=C(n2c(=O)[nH]c3ccccc32)CC1` was run?
Answer: Its max response, negative = inhibition is 0% (inactive).

Question: With `COc1ccc(-c2nc(CS(=O)(=O)CC(=O)NCc3cccc(Br)c3)c(C)o2)cc1` as the compound, how does the max response, negative = inhibition read?
Answer: The max response, negative = inhibition was 8.07% (inactive).

Question: For `COc1ccc(-c2cc(C(F)(F)F)nc(S(C)(=O)=O)n2)cc1OC`, which max response, negative = inhibition is on record?
Answer: The max response, negative = inhibition was -72.7% (active).

Question: How did the max response, negative = inhibition turn out when `Cc1cccc(C)c1NC(=O)c1ccc(CN2CCc3ccccc3C2)cc1` was run?
Answer: Its max response, negative = inhibition is -84.7% (active).

Question: Which max response, negative = inhibition does the source give for `COc1ccccc1-c1sc2ccccc2c1-c1ccc(Br)nc1` here?
Answer: The max response, negative = inhibition was -14.1% (inactive).

Question: Which max response, negative = inhibition does the source give for `Cc1cccc(NC(=O)CCN2CC(C)CC(C)C2)c1` (stereo unspecified) here?
Answer: The max response, negative = inhibition was -1.96% (inactive).

Question: For `COC(=O)[C@@]12C[C@@H](CC(=O)NCCCCc3ccccc3)C(=O)N(CCc3ccc(OC)c(OC)c3)C1=CCC(C)(C)C2`, which max response, negative = inhibition is on record?
Answer: The max response, negative = inhibition was -7.78% (inactive).

Question: How did the max response, negative = inhibition turn out when `CCOC(=O)C(=CNc1cccc(C)n1)C(=O)OCC` was run?
Answer: Its max response, negative = inhibition is -3.11% (inactive).

Question: `COc1ccc(Sc2ccc(NC(=O)c3cccc(Cl)c3)cc2C#N)cc1` was tested. Which max response, negative = inhibition did it give?
Answer: The max response, negative = inhibition was 28.7% (inactive).

Question: For `Cc1nc(Nc2ccc(S(=O)(=O)N3CCCC3)cc2)c2nnn(Cc3ccccc3)c2n1`, which max response, negative = inhibition is on record?
Answer: The max response, negative = inhibition was -69.4% (active).

Question: Which max response, negative = inhibition does the source give for `Cc1cc(C)cc(NC(=O)C2CCCN2S(=O)(=O)c2cccc3cccnc23)c1` (stereo unspecified) here?
Answer: The max response, negative = inhibition was -1.4% (inactive).

Question: `c1ccc2c(c1)nnn2-c1ccncc1` was tested. Which max response, negative = inhibition did it give?
Answer: The max response, negative = inhibition was -16.5% (inactive).

Question: With `Cc1ccc(S(=O)(=O)N[C@H]2CCC[C@@H]2O)cc1` as the compound, how does the max response, negative = inhibition read?
Answer: The max response, negative = inhibition was -12.4% (inactive).

Question: How did the max response, negative = inhibition turn out when `O=[N+]([O-])c1ccc(N2CCSCC2)cc1O` was run?
Answer: Its max response, negative = inhibition is -6.65% (inactive).

Question: How did the max response, negative = inhibition turn out when `COc1ccc(-c2c(C#N)cnc(C)c2C)c(O)c1OC` was run?
Answer: Its max response, negative = inhibition is 9.2% (inactive).

Question: `CCOc1cc(CNn2c(C)nnc2SCC(=O)NC(C)(C)C)ccc1OCC(=O)NC(C)(C)C` was tested. Which max response, negative = inhibition did it give?
Answer: The max response, negative = inhibition was 4.21% (inactive).

Question: `COc1ccccc1Cc1c(-c2ccc(Cl)cc2)nc2c3ccccc3ccn12` was tested. Which max response, negative = inhibition did it give?
Answer: Its max response, negative = inhibition is 7.3% (inactive).

Question: `COc1ccc(NC(=O)N(C)C[C@@H]2OCc3cn(nn3)CCCC(=O)N([C@H](C)CO)C[C@H]2C)c(OC)c1` was tested. Which max response, negative = inhibition did it give?
Answer: The max response, negative = inhibition was -1.72% (inactive).

Question: For `CCN(CC)S(=O)(=O)c1cc([N+](=O)[O-])ccc1NNC(=O)Nc1ccccc1`, which max response, negative = inhibition is on record?
Answer: The max response, negative = inhibition was -56.2% (active).

Question: `CCCc1nc2c3ccccc3ccn2c1Cc1ccccc1C(F)(F)F` was tested. Which max response, negative = inhibition did it give?
Answer: The max response, negative = inhibition was -26.6% (inactive).

Question: How did the max response, negative = inhibition turn out when `COc1ccc(/C=N/N=C/c2c[nH]c(=O)c(C#N)c2Nc2ccccc2)cc1` was run?
Answer: The max response, negative = inhibition was 23.9% (inactive).

Question: For `CN(Cc1ccccc1)Cc1ccccc1F`, which max response, negative = inhibition is on record?
Answer: Its max response, negative = inhibition is -76.7% (active).

Question: Which max response, negative = inhibition does the source give for `Cc1cc(C#N)c(SCC(N)=O)nc1-c1ccc(F)cc1` here?
Answer: The max response, negative = inhibition was 9.54% (inactive).

Question: With `CC1=C(C(=O)N2CCOCC2)CC(CC(=O)NCc2cccc3ccccc23)C(=O)N1CCC1=CCCCC1` (stereo unspecified) as the compound, how does the max response, negative = inhibition read?
Answer: The max response, negative = inhibition was -26.6% (inactive).

Question: For `CCc1nnc(NC(=O)CCC(=O)NCc2ccccc2OC)s1`, which max response, negative = inhibition is on record?
Answer: Its max response, negative = inhibition is 14.9% (inactive).

Question: `Cn1cccc1/C=C1\SC(=S)N(NC(=O)c2ccc(Cl)cc2)C1=O` was tested. Which max response, negative = inhibition did it give?
Answer: Its max response, negative = inhibition is -70.7% (active).

Question: For `Cc1ccc2cccc([N+](=O)[O-])c2n1`, which max response, negative = inhibition is on record?
Answer: Its max response, negative = inhibition is 0% (inactive).

Question: How did the max response, negative = inhibition turn out when `CCCC(=O)N1CCC1(C)C(=O)Nc1ccc(-n2cncn2)cc1` (stereo unspecified) was run?
Answer: Its max response, negative = inhibition is -18.5% (inactive).

Question: `CC1CN(CCCOc2ccccc2-c2ccccc2)CC(C)O1` (stereo unspecified) was tested. Which max response, negative = inhibition did it give?
Answer: The max response, negative = inhibition was -29.6% (inactive).

Question: Which max response, negative = inhibition does the source give for `Cc1cccc(-c2cnc(C(O)c3cc(C)cc(C)c3)[nH]2)c1` (stereo unspecified) here?
Answer: The max response, negative = inhibition was 0% (inactive).

Question: How did the max response, negative = inhibition turn out when `Cc1nn(C)cc1CNC(=O)Nc1ccc(Cl)cc1` was run?
Answer: Its max response, negative = inhibition is 6.1% (inactive).

Question: With `COc1ccc(C2CC(=O)NC(=O)C2)cc1` as the compound, how does the max response, negative = inhibition read?
Answer: The max response, negative = inhibition was -22.1% (inactive).

Question: `O=[N+]([O-])c1cc(Cl)cc(/C=N/NC(=S)Nc2cc(S(=O)(=O)N3CCOCC3)ccc2Cl)c1O` was tested. Which max response, negative = inhibition did it give?
Answer: The max response, negative = inhibition was -50.3% (active).

Question: With `COc1c(C)cc(C(O)c2ncc(-c3cccc(C(F)(F)F)c3)[nH]2)cc1C` (stereo unspecified) as the compound, how does the max response, negative = inhibition read?
Answer: The max response, negative = inhibition was 0% (inactive).

Question: With `O=C(CO/N=C/c1ccccc1O)NNC(=O)c1ccccc1Cl` as the compound, how does the max response, negative = inhibition read?
Answer: Its max response, negative = inhibition is -53.5% (active).

Question: Which max response, negative = inhibition does the source give for `Fc1ccccc1CCNc1nnnn1-c1ccccc1` here?
Answer: The max response, negative = inhibition was -77.8% (active).

Question: With `CN1CCN(C(=O)c2ccc(NC(=O)c3ccc(Br)o3)cc2)CC1` as the compound, how does the max response, negative = inhibition read?
Answer: The max response, negative = inhibition was 23.3% (inactive).

Question: Which max response, negative = inhibition does the source give for `O=C(NC1CCN(Cc2ccccc2)CC1)c1cc(Br)c(Br)[nH]1` here?
Answer: Its max response, negative = inhibition is -86.7% (active).

Question: How did the max response, negative = inhibition turn out when `COc1cccc(CC2(CO)CCCN(Cc3ccc(OC(F)F)cc3)C2)c1` (stereo unspecified) was run?
Answer: The max response, negative = inhibition was 8.8% (inactive).

Question: How did the max response, negative = inhibition turn out when `COc1ccc(OC)c(NC(=O)c2cc(-c3cc(F)ccc3OCC3CCCO3)n[nH]2)c1` (stereo unspecified) was run?
Answer: Its max response, negative = inhibition is 8.86% (inactive).

Question: For `CCC1CCC/C1=N\NC(=O)c1ccc(Cl)cc1` (stereo unspecified), which max response, negative = inhibition is on record?
Answer: Its max response, negative = inhibition is -14% (inactive).

Question: `CC(NS(=O)(=O)c1ccc(Cl)cc1)C(=O)Nc1ccc2c(c1)OCCO2` (stereo unspecified) was tested. Which max response, negative = inhibition did it give?
Answer: Its max response, negative = inhibition is -3.02% (inactive).

Question: Which max response, negative = inhibition does the source give for `O=C(NCCS(=O)(=O)NCc1ccc(F)cc1)c1ccccc1` here?
Answer: Its max response, negative = inhibition is -8.19% (inactive).

Question: How did the max response, negative = inhibition turn out when `OC[C@@H]1CN(Cc2ccc(Cl)cc2)C[C@H](n2cnc3c(NCc4ccncc4)ncnc32)O1` was run?
Answer: The max response, negative = inhibition was 17.2% (inactive).

Question: For `Cc1cc(Br)cn2c(Cc3cccc(F)c3)c(-c3cccc(Br)c3)nc12`, which max response, negative = inhibition is on record?
Answer: The max response, negative = inhibition was 0.913% (inactive).

Question: With `O=C(Cn1c(=O)sc2ccccc21)Nc1ccc2c(c1)OCCO2` as the compound, how does the max response, negative = inhibition read?
Answer: The max response, negative = inhibition was 7.52% (inactive).

Question: `N#Cc1c(-c2cccs2)nc(SCC(=O)c2ccc(Br)cc2)[nH]c1=O` was tested. Which max response, negative = inhibition did it give?
Answer: The max response, negative = inhibition was 4.64% (inactive).

Question: With `O=C(NCc1nnnn1-c1ccc(Cl)cc1)c1ccc2c(c1)OCO2` as the compound, how does the max response, negative = inhibition read?
Answer: The max response, negative = inhibition was -11.2% (inactive).

Question: How did the max response, negative = inhibition turn out when `CC(=O)Nc1cccc(-c2cc3nc(NCc4cccnc4)n(C)c(=O)c3s2)c1` was run?
Answer: Its max response, negative = inhibition is 17.6% (inactive).

Question: For `CC1CCCN(CC(=O)Nc2cc(Cl)ccc2Oc2ccccc2)C1` (stereo unspecified), which max response, negative = inhibition is on record?
Answer: The max response, negative = inhibition was 0.948% (inactive).

Question: With `CCc1nc2c(OCc3cccc(OC)c3)cccn2c1N(C)C(=O)C(C)C` as the compound, how does the max response, negative = inhibition read?
Answer: Its max response, negative = inhibition is 10.3% (inactive).

Question: How did the max response, negative = inhibition turn out when `CCOC(=O)C(C(=O)c1ccccc1)C(c1ccccc1)c1nccc2ccccc12` (stereo unspecified) was run?
Answer: The max response, negative = inhibition was -11.4% (inactive).

Question: For `C[C@H](CO)N1C[C@H](C)[C@H](CN(C)C(=O)c2ccncc2)OCc2ccccc2-c2c(n(C)c3ccccc23)C1=O`, which max response, negative = inhibition is on record?
Answer: Its max response, negative = inhibition is -9.27% (inactive).

— PubChem BioAssay AID652054 (National Center for Advancing Translational Sciences (NCATS), 2013)
